Source: PubChem
Many of the other results were omitted from the sample, so hits are more common in it than they were.
ST2 IL33 inh: inhibitors of human ST2 (IL1RL1) binding to IL-33 | Q01638 | AID 1259354 | hit rate 2.3% among 78,000 | inhibition, % for hits at 17 µM | AlphaLISA ST2-Fc/biotin-IL-33 interaction, 1 h; in the data active means inhibition above about 30%
Target sequence (Q01638 whole entry, looked up): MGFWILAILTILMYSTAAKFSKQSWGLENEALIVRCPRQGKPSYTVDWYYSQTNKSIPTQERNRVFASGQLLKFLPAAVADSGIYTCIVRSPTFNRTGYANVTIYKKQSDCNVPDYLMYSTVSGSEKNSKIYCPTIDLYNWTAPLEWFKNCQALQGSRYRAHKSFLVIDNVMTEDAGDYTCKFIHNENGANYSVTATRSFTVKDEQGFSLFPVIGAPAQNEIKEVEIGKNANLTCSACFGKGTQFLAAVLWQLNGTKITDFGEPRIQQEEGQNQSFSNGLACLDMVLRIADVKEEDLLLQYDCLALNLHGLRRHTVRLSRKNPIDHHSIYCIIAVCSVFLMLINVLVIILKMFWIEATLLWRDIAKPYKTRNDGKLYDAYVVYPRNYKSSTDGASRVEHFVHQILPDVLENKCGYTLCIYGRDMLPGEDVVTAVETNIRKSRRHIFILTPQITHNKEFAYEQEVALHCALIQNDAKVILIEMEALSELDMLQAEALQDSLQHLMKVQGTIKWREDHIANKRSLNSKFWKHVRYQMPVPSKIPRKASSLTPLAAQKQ
* marks the source's active call; other numbers are inactive results; i = inactive.

SMILES | ST2 IL33 inh
CCCOc1ccc(CCC(=O)O)cc1 | i
Cc1cc(C(=O)Nc2ccc(N3CCOCC3)cc2)ccc1[N+](=O)[O-] | i
COc1ccc(CN(C)CC2CCCCO2)c(OC)c1OC (stereo unspecified) | i
COc1cc(C=O)ccc1OCCCOc1ccccc1C(=O)O | i
COc1ccc(C2CC(=O)C=C(Nc3ccccc3)C2)cc1 (stereo unspecified) | i
CCCCOc1ccc(C(=O)N(c2ccc(C)c(C)c2)C2C=CS(=O)(=O)C2)cc1 (stereo unspecified) | i
CCOC(=O)c1cn(CC)c2ccc(Br)cc2c1=O | i
COCc1cc(NCc2cccnc2-n2cnc3ccccc32)ncn1 | i
Cc1ccccc1Cn1c(NCCc2ccccc2)nc2c1c(=O)n(C)c(=O)n2C | i
O=C(O)c1ccc(N=Cc2cc(Br)ccc2O)cc1 | i
Cc1cccc(C2=N/C(=C\C=C\c3ccccc3)C(=O)O2)c1 | 37.0%*
CCOc1ccc(OCC)c(NC(C)=O)c1 | i
COC(=O)CSC1=C(C#N)C(c2ccc(OC)c(OCc3ccccc3)c2)CC(=O)N1 (stereo unspecified) | i
Cc1cc(NCCO)n2c(nc3ccccc32)c1C#N | i
Cc1ccc(CNC(=O)c2cc(-c3ccc(Cl)s3)nc3ccccc23)o1 | i
O=C1CNC(=O)N1Cc1nc(CCc2ccccc2)n[nH]1 | i
CCCSc1nc(C)cc(COC)c1C#N | i
Cc1cccn2c(=O)c(C=Nc3cccc(Cl)c3)c(NCc3ccco3)nc12 | i
CC1(C)Cc2nc3sc4c(=O)[nH]cnc4c3cc2CS1 | 80.0%*
COc1cccc(C2CC(c3ccc(Br)cc3)=NN2C(=O)CCCC(=O)O)c1OC (stereo unspecified) | i
Cc1ccc(NCC(O)Cn2c(C)c(C)c3ccccc32)cc1C (stereo unspecified) | i
COc1ccc(C(=O)N2CC[C@@H](CC(=O)O)[C@@H](CCN3CCN(c4cccc(C(F)(F)F)c4)CC3)C2)cc1 | i
O=C(CCN1C(=O)c2ccccc2C1=O)N1CCCCCC1 | i
CN1C[C@@H](NC(=O)COc2ccccc2)C[C@H]1c1nc(-c2cccnc2)no1 | 65.0%*
C=CCn1cc(CNC2CC(=O)N(Cc3cccc4ccccc34)C2)c(C)n1 (stereo unspecified) | i
SMILES | ST2 IL33 inh
CC1CCCCN1S(=O)(=O)c1cc2c(cc1Cl)NC(=O)CO2 (stereo unspecified) | i
Cc1cc(N2CCOCC2)nc2ccc(NC(=O)CCC(=O)N(C)C3CCCCC3)cc12 | i
COc1ccc([N+](=O)[O-])cc1NC(=O)c1ccoc1C | i
Cc1ccc(NC(=O)CC(C)C)c([N+](=O)[O-])c1 | i
Cc1nn(S(=O)(=O)c2ccccc2)c(C)c1Sc1ccc([N+](=O)[O-])cc1 | i
Cc1cccc(C(=O)Nc2cccc(OCc3cc(=O)n4ccc(C)cc4n3)c2)c1 | i
COc1cccc(/C=C2/SC(=Nc3ccccc3)NC2=O)c1 | i
O=[N+]([O-])c1ccc(N2CCN(S(=O)(=O)Cc3ccccc3)CC2)cc1NCc1cccnc1 | i
Cc1noc(C)c1C(=O)N(Cc1ccsc1)CC1CCCO1 (stereo unspecified) | i
Cc1cc(NCCCN(C)C)n2c(nc3ccccc32)c1C#N | i
Cc1cc(/C=C(\C#N)C(=O)Nc2ccccc2)c(C)n1-c1ccc(F)cc1 | i
O=C(NCCCN1CCCC1)c1cc(=O)[nH]c2ccc(S(=O)(=O)N3CCCCC3)cc12 | i
Cc1sc2nc3c4ccccc4c(-c4ccccc4)nn3c(=O)c2c1C | i
COc1ccc(N=Cc2cccc(OC)c2O)c(OC)c1 | i
CN(CC(O)Cn1c2ccccc2c2ccccc21)S(=O)(=O)c1ccc(Br)cc1 (stereo unspecified) | i
CC(NC(=O)c1cccs1)C(c1cccs1)N1CCN(c2ccccc2F)CC1 (stereo unspecified) | i
Cc1ccc2c(c1)c1c(n2CCN2C(=O)c3ccccc3C2=O)C(=O)CCC1 | i
CCCCOC(=O)Nc1ccc(N(C)C)cc1 | 42.0%*
Cc1ccc(Cl)cc1-c1ccc(/C=C/[N+](=O)[O-])o1 | 51.0%*
CC(=O)N(CN1C(=O)CCC1=O)c1cccc(Cl)c1 | i
CC(=O)c1ccc(OC(=O)N2CCCCC2)cc1 | i
Cc1ccccc1NCCNc1ccccc1C | 34.0%*
O=C1CCN(C(=O)c2nn(CCc3ccccc3)c3c2CN(C(=O)Cc2cccs2)CC3)CCN1 | 33.0%*
N=C1S/C(=C\c2ccc(N3CCOCC3)cc2)C(=O)N1c1ccc(Br)cc1 | 32.0%*
Cc1cc(Nc2ccccc2)nc(Nc2ccc(NC(=O)c3ccccc3)cc2)n1 | 32.0%*
SMILES | ST2 IL33 inh
COc1cc(/C=C2\C=C(c3ccc(Cl)cc3)OC2=O)cc(I)c1OC | i
C=CCNC(=O)Nc1nc2c(s1)C[C@]1(C)CC[C@@H]3[C@H](OC(=O)[C@H]3C)[C@H]1[C@@H]2C | 34.0%*
O=[N+]([O-])c1ccc(S(=O)(=O)N2CCN(c3ccccc3)CC2)cc1 | i
CCC1Oc2ccccc2N(CC(=O)NCCCN2CCOCC2)C1=O (stereo unspecified) | i
COc1cc(CC(=O)O)c([N+](=O)[O-])cc1OC | i
OC1CCCN(c2ccnc(NCc3csc(-c4ncccn4)n3)n2)C1 (stereo unspecified) | i
O=C1NC(=Nc2ccccc2)S/C1=C/c1ccccn1 | i
OCCCn1c(-c2ccccc2)csc1=Nc1ccccc1 | 61.0%*
COCc1ccc(CN2CCCC(C(=O)c3ccc4c5c(cccc35)CC4)C2)o1 (stereo unspecified) | i
Brc1cnc2nc(COc3ccccc3)[nH]c2c1 | 35.0%*
CN1CCCN(Cc2cccc(F)c2)CC1 | i
COc1ccc(C2=NN(CC(=O)N3CCCC3)C(=O)CC2)cc1 | i
COc1cccc(C(=O)Nc2cccc(OCc3cc(=O)n4ccc(C)cc4n3)c2)c1 | i
Cc1nnc(-c2ccccc2-c2cccc(CN3CCOCC3)c2)o1 | i
CC(=O)c1ccc2c(c1)c1ccccc1n2C | i
Cc1nonc1OCC(C)(COc1nonc1C)Nc1ccc([N+](=O)[O-])cc1[N+](=O)[O-] | 40.0%*
Cc1cc(OCc2nc3ccccc3[nH]2)ccc1C(C)C | i
O=[N+]([O-])c1ccc(-c2nnc(S)n2-c2ccccc2)cc1 | i
COc1cc(NS(C)(=O)=O)c(OC)cc1Cl | i
CSc1nc2c(c(=O)[nH]1)C(c1ccc3c(c1)OCO3)C1=C(CCCC1=O)N2 (stereo unspecified) | i
Cc1ccc2cc(C3(O)CCN(C(=O)COc4cccnc4)CC3)ccc2n1 | i
CN(C)c1ccc(Nc2cccc3nccnc23)cc1 | 84.0%*
O=[N+]([O-])c1ccc(-c2nc(NC3CCCCC3)c3ccccc3n2)cc1 | i
CCCCOC(=O)C1=C(C)Nc2ncnn2C1c1ccc(Cl)cc1 (stereo unspecified) | i
CCCN1CCC(NCc2ccc(Cl)c(Cl)c2)CC1 | i
Cc1csc(=Nc2ccccc2)n1CC(=O)c1ccc(Cl)cc1 | 36.0%*
O=C1C[C@@H]2CCN(Cc3ccccc3)C[C@@H]2CCN1C1CCCCC1 | 76.0%*
O=C(NC1CCCCCCC1)C1c2ccccc2C(=O)N1CCCN1CCOCC1 (stereo unspecified) | i
